Reference: PubChem BioAssay (NCATS)
“And” between values parts separate entries of the source, which are not always exact repeats. Equal values may be shown once. Inconclusive results are not listed. The source made the active and inactive calls. The call rests on the fitted dose curve; in most records, active means well fitted curve in the direction sought with a large enough effect; inconclusive means small, poorly fitted or top-dose-only effect, or another doubt; inactive means no such curve, though single readings can be large; an effect the other way counts as inactive or inconclusive.

Legend:
[1] = Viability qHTS for spleen associated tyrosine kinase inhibitor (SYKi) naive MV4-11 cells (AID 1963823); further: nearly all actives have a fitted effect of over 40% in size
Method in brief: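 qHTS, SYK inhibitor-naive MV4-11; 500 cells/well; 72 hr compound exposure, 37 C; CellTiter-Glo added, 10 min RT; luminescence read.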

[2] = Viability qHTS for spleen associated tyrosine kinase inhibitor (SYKi) drug resistant MV4-11 cells (AID 1963824); further: nearly all actives have a fitted effect of over 35% in size
Method in brief: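 SYK-inhibitor-resistant MV4-11 AML cells were seeded at 500 per well onto compound and cultured 72 hours (37 °C, 5% CO2). CellTiter-Glo was then added, and after 10 min at room temperature, luminescence gave viability.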

[3] = Cellular viability qHTS for adrenocortical cancer (ACC) cell line NCI-H295R (AID 1963990); further: nearly all actives have a fitted effect of over 60% in size
Method in brief: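 Readout: CellTiter-Glo luminescence, 20 min RT. Exposure: 48 h, 37C/5% CO2. Cells: NCI-H295R, ITS-DMEM serum-free. Range: up to 46 uM. Analysis: 4PL fit, IC50 plus efficacy.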
Potency means the concentration at half of the fitted maximal effect.

| SMILES | Potency [1] | Potency [2] | Potency [3] |
| --- | --- | --- | --- |
| N#Cc1ccc(C2CCCc3cncn32)cc1 (centres undefined) | inactive | inactive | inactive |
| Cc1ccc([N+](=O)[O-])cc1S(=O)(=O)N(C)/N=C/c1cnc2ccc(Br)cn12 | 16.4 nM (active) and 26.3 nM (active) | 16.4 nM (active) and 46.8 nM (active) | 0.282 µM (active) |
| C[C@@H]1C[C@H](N)C[C@H](c2ccncc2NC(=O)c2ccc(F)c(-c3c(F)cccc3F)n2)C1 | 1.18 µM (active) | 2.63 µM (active) | 28.2 µM (active) |
| CC(C)(C)NC(=O)[C@@H]1CN(Cc2cccnc2)CCN1C[C@@H](O)C[C@@H](Cc1ccccc1)C(=O)N[C@H]1c2ccccc2C[C@H]1O | inactive | inactive | inactive |
| Cn1ncc2cc(-c3cnc(N)c(Cl)c3N3CCC4(CCNC4=O)CC3)ccc21 | 2.31 µM (active) and 1.48 µM (active) | 2.59 µM (active) and 2.95 µM (active) | inactive |
| COc1cc2c(cc1OC)-c1cc(=Nc3c(C)cc(C)cc3C)n(C)c(=O)n1CC2 | 9.44 µM (active) | 10.6 µM (active) | 20.6 µM (active) |
| c1ccc(CNCc2ccc(CN3CCCNCCNCCCNCC3)cc2)nc1 | inactive | inactive | inactive |
| CN[C@H](CC(C)C)C(=O)N[C@H]1C(=O)N[C@@H](CC(N)=O)C(=O)N[C@H]2C(=O)N[C@H]3C(=O)N[C@H](C(=O)N[C@H](C(=O)O)c4cc(O)cc(O)c4-c4cc3ccc4O)[C@H](O)c3ccc(c(Cl)c3)Oc3cc2cc(c3O[C@@H]2O[C@H](CO)[C@@H](O)[C@H](O)[C@H]2O[C@H]2C[C@](C)(N)[C@H](O)[C@H](C)O2)Oc2ccc(cc2Cl)[C@H]1O | inactive | inactive | inactive |
| CN(C)CCCOc1ccc(-c2ccc3ncc4c(c3c2)n(C2CCOCC2)c(=O)n4C)cn1 | 1.15 µM (active) | 2.04 µM (active) | 1.8 µM (active) |
| COc1cc(OC)cc(N(CCNC(C)C)c2ccc3ncc(-c4cnn(C)c4)nc3c2)c1 | 5.25 µM (active) | 4.11 µM (active) | 22.4 µM (active) |
| COC1CCN(C(=O)c2cc(Cc3n[nH]c(=O)c4ccccc34)ccc2F)CC1 | 18.6 µM (active) | 14.8 µM (active) | inactive |
| C=CC(=O)N1CCC(Oc2cc3c(Nc4ccc(Cl)c(Cl)c4F)ncnc3cc2OC)CC1 | 1.03 µM (active) | 4.68 µM (active) | 25.1 µM (active) |
| Cc1[nH]c(/C=C2\C(=O)Nc3ccc(S(=O)(=O)Cc4c(Cl)cccc4Cl)cc32)c(C)c1C(=O)N1CCC[C@@H]1CN1CCCC1 | 0.934 µM (active) | 1.86 µM (active) | 7.08 µM (active) |
| C[C@H](CCC(=O)O)[C@H]1CC[C@H]2[C@@H]3[C@@H](O)C[C@@H]4C[C@H](O)CC[C@]4(C)[C@H]3CC[C@]12C | inactive | inactive | inactive |
| N#Cc1ccc(-c2c(-c3ncn[nH]3)sc(N3CCOCC3)c2C#N)c(F)c1 | 3.26 µM (active) and 3.32 µM (active) | 2.06 µM (active) and 5.9 µM (active) | 4.47 µM (active) |
| Cc1cc(O[C@@H](CCC(F)(F)F)c2ccc(C(=O)NCCC(=O)O)cc2)cc(C)c1-c1ccc(C(C)(C)C)cc1 | 13.2 µM (active) | 9.34 µM (active) | 22.4 µM (active) |
| COC(=O)c1ccc([C@H]2c3[nH]c4ccccc4c3C[C@H](C(=O)OC)N2C(=O)CCl)cc1 | 0.235 µM (active) | 0.525 µM (active) | 0.0891 µM (active) |
| CCCC(CCC)C(=O)Nc1ccn([C@@H]2O[C@H](CO)[C@@H](O)C2(F)F)c(=O)n1 | 0.411 µM (active) | 0.58 µM (active) | inactive |
| Oc1ccc(O)cc1 | 11.9 µM (active) | 13.3 µM (active) | inactive |
| Cc1nc(NC(=O)N2CCCC2C(N)=O)sc1-c1ccnc(C(C)(C)C(F)(F)F)c1 (centres undefined) | 18.6 µM (active) | 9.2 µM (active) | 12.6 µM (active) |
| Cn1cc(C2=C(c3cn(C)c4cc([N+](=O)[O-])ccc34)C(=O)NC2=O)c2ccccc21 | 0.296 µM (active) | 0.372 µM (active) | 0.178 µM (active) |
| O=C(O)Cn1c(C(=O)Nc2nc(-c3ccccc3Cl)cs2)cc2ccccc21 | inactive | inactive | inactive |
| O=C(CCN1CCC(c2ccccc2)C1)c1ccc2c(c1)OCCO2 (centres undefined) | 7.5 µM (active) | 10.6 µM (active) | 6.51 µM (active) |
| CC(C)NCC(O)COc1cccc2[nH]ccc12 (centres undefined) | inactive | inactive | inactive |
| CC(=O)N[C@@H](CC(C)C)C(=O)O | inactive | inactive | inactive |
| OC1(c2ccc(Cl)c(C(F)(F)F)c2)CCN(CCCC(c2ccc(F)cc2)c2ccc(F)cc2)CC1 | 2.66 µM (active) and 3.66 µM (active) | 2.99 µM (active) and 3.26 µM (active) | 3.66 µM (active) |
| CNc1ncc2cc(-c3cc(NC(=O)NCCC(C)(C)C)c(F)cc3C)c(C)nc2n1 | 0.103 µM (active) | 0.164 µM (active) | 17.8 µM (active) |

| SMILES | Potency [1] | Potency [2] | Potency [3] |
| --- | --- | --- | --- |
| CCN(CC)CCOc1ccc(/C(=C(\Cl)c2ccccc2)c2ccccc2)cc1 | 9.44 µM (active) and 8.2 µM (active) | 10.6 µM (active) and 10.3 µM (active) | 7.31 µM (active) |
| C[C@]12C=CC(=O)C=C1CC[C@@H]1[C@@H]2[C@@H](O)C[C@@]2(C)[C@H]1CC[C@]2(O)C(=O)CO | inactive | inactive | inactive |
| C[C@]12CC[C@@H]3c4ccc(O)cc4CC[C@H]3[C@@H]1CC[C@@H]2O | 16.6 µM (active) | 14.8 µM (active) | 7.94 µM (active) |
| CN1CCCC(CC2c3ccccc3Sc3ccccc32)C1 (centres undefined) | 18.8 µM (active) | 16.8 µM (active) | 18.4 µM (active) |
| COc1ccc(S(=O)(=O)N[C@@H](CNc2nc(C)nc(N3CCC(c4ccc5c(n4)NCCC5)CC3)c2C)C(=O)O)cc1 | inactive | inactive | inactive |
| O=C(OCC1(COC(=O)c2cccnc2)CCCC(COC(=O)c2cccnc2)(COC(=O)c2cccnc2)C1O)c1cccnc1 | inactive | inactive | inactive |
| Cn1cc(-c2ccc(-c3cncc(Cl)c3N3CCC4(CCNC4=O)CC3)cc2)cn1 | 5.25 µM (active) | 1.48 µM (active) | inactive |
| CC/C(=C(/CC)c1ccc(O)cc1)c1ccc(O)cc1 | 16.6 µM (active) | 18.6 µM (active) | 3.66 µM (active) and 8.91 µM (active) |
| COc1cc(C(=O)NC(N)=Nc2ccc(C)c(NC(=O)c3ccc(-c4ccccc4)cc3)c2)cc(OC)c1OC | 14.8 µM (active) | 8.33 µM (active) | 10 µM (active) |
| Nc1nccn2c(C3CCC(C(=O)O)CC3)nc(-c3cc4cccc(Cl)c4[nH]3)c12 (centres undefined) | 0.934 µM (active) | 580 nM (active) and 1.48 µM (active) | 12.6 µM (active) |
| Cc1ccc(Nc2nnc(Cc3ccncc3)c3ccccc23)cc1Br | 14.8 µM (active) | 10.5 µM (active) | inactive |
| Cc1c[nH]c(/C=C2\C(=O)Nc3ccccc32)c1CCC(=O)O | 0.468 µM (active) | 1.16 µM (active) and 1.32 µM (active) | inactive |
| Cc1ccccc1N=Nc1ccc(N=Nc2c(O)ccc3ccccc23)c(C)c1 | inactive | inactive | inactive |
| CCS(=O)(=O)N1CCN(c2ccc(Nc3ncc(C(N)=O)c(NC4CC4)n3)cc2)CC1 | 130 nM (active) and 332 nM (active) | 184 nM (active) and 525 nM (active) | 10 µM (active) |
| CC(C)NC(=O)C1CCC(n2c(NC(=O)c3ccc(F)cc3)nc3ccc(CN4CCC(C(C)(C)O)CC4)cc32)CC1 (centres undefined) | 1.02 µM (active) | 2.04 µM (active) | 10.1 µM (active) |
| CC(=O)OCC(=O)[C@@]1(O)[C@H](OC(C)=O)C[C@H]2[C@@H]3CCC4=CC(=O)C=C[C@]4(C)[C@@]3(F)[C@@H](O)C[C@@]21C | inactive | inactive | inactive |
| O=S(=O)(c1cccc2c(I)cccc12)N1CCCNCC1 | 7.42 µM (active) | 16.4 µM (active) | 25.1 µM (active) |
| CC(C)CNc1ccnc(NCc2csc(-c3ccccc3)n2)n1 | 1.66 µM (active) | 1.16 µM (active) | 11.2 µM (active) |
| CC[N+](CC)(CC)CCOc1ccc(/C=C/c2ccccc2)cc1 | inactive | inactive | inactive |
| CCOC(=O)N1CCN(/[N+]([O-])=N/Oc2ccc([N+](=O)[O-])cc2[N+](=O)[O-])CC1 | 2.95 µM (active) | 2.63 µM (active) | 22.4 µM (active) |
| Cc1ccc(C(=O)OCc2ccc([C@@H](CN)C(=O)Nc3ccc4cnccc4c3)cc2)c(C)c1 | 1.15 µM (active) | 2.29 µM (active) | 11.3 µM (active) |
| Cc1ccc2c(Br)cc(Br)c(O)c2n1 | 16.8 µM (active) | 11.9 µM (active) | 1.64 µM (active) |
| CCCCCCCCCCCCCCCC[N+](C)(C)Cc1ccccc1 | 2.37 µM (active) | 1.88 µM (active) | 8.2 µM (active) |
| COc1cc2c(cc1O)CCN[C@]21CS[C@@H]2c3c(OC(C)=O)c(C)c4c(c3[C@H](COC1=O)N1[C@@H]2[C@H]2c3c(cc(C)c(OC)c3O)C[C@@H]([C@@H]1O)N2C)OCO4 | 0.0014 µM (active) | 0.0015 µM (active) | 0.0094 µM (active) |
| Cc1nnc(C[C@@H]2C=C(c3ccc(Cl)cc3)c3ccccc3-n3c(C)nnc32)o1 | 0.235 µM (active) | 0.296 µM (active) | 6.31 µM (active) |
| O=C(/C=C/c1ccc(CN(CCO)CCc2c[nH]c3ccccc23)cc1)NO | 0.0742 µM (active) | 0.059 µM (active) | 0.562 µM (active) |
